Source: PubChem BioAssay (National Center for Advancing Translational Sciences (NCATS))
A selection: hits, their analogues and other compounds. The true share with any hit is near 14%.
Pf growth 48h – Primary qHTS for delayed death inhibitors of the malarial parasite plastid, 48 hour incubation; hit rate 5.9% among 310,000; Potency, µM (top dose mostly 28.7 µM), without a hit: top-dose activity change, negative = inhibition, actives largely listed as inhibitors; P. falciparum luciferase growth in erythrocytes, 48 h; note: potency is the fitted concentration of half-maximal effect
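Read-out is firefly luciferase luminescence from an integrated reporter in P. falciparum, so falling signal marks reduced parasite growth. Infected erythrocytes were at 2% hematocrit and 0.1% parasitemia (final) in Albumax-supplemented RPMI 1640.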
Sm TGR inh – qHTS Assay for the Inhibitors of Schistosoma Mansoni Peroxiredoxins | Schistosoma mansoni thioredoxin glutathione reductase (TGR), Q962Y6 | purified TGR, DTNB reduction, TNB absorbance 405 nm | Potency, µM (series often up to 114 µM), for the others: at the highest dose activity change, negative = inhibition, most hits filed as inhibitors | hit rate 3% among 360,000 | AID 485364, 2010; note: potency is the fitted concentration of half-maximal effect; nearly all actives have a fitted effect of over 60% in size
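First, TGR (20 nM dispensed) and NADPH were mixed with compound. Second, a 15 min room-temperature incubation followed. Third, further NADPH and then DTNB were added to start the reaction. Finally, TNB absorbance was monitored kinetically.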
HCMV inh – qHTS Assay for inhibitors of the human cytomegalovirus (HCMV); HFF cells, HCMV-luciferase reporter, 72 h; active compounds read low; activity change, negative = inhibition, % at 57.5 µM; hit rate 4.5% among 410,000; in the data active = activity change below about -60%; inconclusive = no clear call, values can overlap the other calls; inactive = above about -39%
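Two compound doses tested in HFFs infected with HCMV-luciferase, MOI 1 PFU/cell, 72 h at 37C. Lysate luminescence read with OneGlo; data normalized against buffer-only and 10uM Salinomycin inhibitor controls.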
FBPA Giardia inh – qHTS Assay for Inhibitors of Fructose-1,6-bisphosphate Aldolase from Giardia Lamblia; A8B2U2; purified Giardia FBPA; Potency, µM (highest dose often 59.6 µM), for the others: at the highest dose activity, negative = inhibition, hits mostly inhibitors; hit rate 0.71% among 290,000; AID 2451, 2010; note: potency is the fitted concentration of half-maximal effect; nearly all actives have a fitted effect of over 55% in size
Target sequence (A8B2U2 whole entry, looked up): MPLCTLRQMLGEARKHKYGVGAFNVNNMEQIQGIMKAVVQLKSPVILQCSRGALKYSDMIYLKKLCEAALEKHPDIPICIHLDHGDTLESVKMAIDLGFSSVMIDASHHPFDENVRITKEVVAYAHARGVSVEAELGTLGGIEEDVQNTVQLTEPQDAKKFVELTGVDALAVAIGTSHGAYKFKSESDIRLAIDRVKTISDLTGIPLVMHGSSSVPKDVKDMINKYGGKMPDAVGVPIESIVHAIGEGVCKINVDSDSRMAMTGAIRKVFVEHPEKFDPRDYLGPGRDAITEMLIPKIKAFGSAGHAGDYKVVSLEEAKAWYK
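40 nM FBPA preincubated 10 min at RT with compound (up to 57.5 uM final), then substrate plus GAPDH/TPI/NAD/arsenate coupling and diaphorase/resazurin added. Fluorescence read after 20 min at RT, 525/598 nm.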
Pf growth 96h – Primary qHTS for delayed death inhibitors of the malarial parasite plastid, 96 hour incubation. P. falciparum luciferase reporter growth, 96 h. Potency, µM (titrated, usually from 28.7 µM), inactives show at the highest dose activity change, negative = inhibition, usual class: inhibitors. hit rate 6.9% among 320,000. AID 504834, 2011; note: potency is the fitted concentration of half-maximal effect
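96 h incubation, 37 C, 5% CO2, of luciferase-reporter P. falciparum-infected RBCs (2% hematocrit, 0.05% parasitemia final) with test compounds; endpoint luminescence.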
Numbers without * were called inactive; i = inactive; ? = inconclusive; · = no result given; [ ] = dose if it differs, or a comment. Unless noted, calls come from the whole dose curve; as a rule, active = well fitted curve in the direction sought with a large enough effect; inconclusive = small, poorly fitted or top-dose-only effect, or another doubt; inactive = no such curve, though single readings can be large; an effect the other way counts as inactive or inconclusive. % is set by controls: 0 for no effect and ±100 for the full control effect.

SMILES	Pf growth 48h	Sm TGR inh	HCMV inh	FBPA Giardia inh	Pf growth 96h
COc1ccccc1N1CCN(C(=O)CCCCCn2c(=O)[nH]c3ccsc3c2=O)CC1	13µM*	15%	-12	5%	0%
CC(=O)O[C@@H](C)C[N+](C)(C)C	-14%[12.8 µM]	·	·	-2%[21.7 µM]	-19%[12.8 µM]
CCOC(=O)c1c(CSC(=N)N)n(-c2ccc(C)cc2)c2cc(Br)c(OC(C)=O)cc12	7.4µM*	-18%	24	-1%	3.3µM*
Cc1cccc2nc(=S)n(C(=O)c3ccco3)n12	108%	22µM*	60	0%	6%
CC(=O)N1CCC(C(=O)N2c3ccccc3N=C(c3ccc(C(F)(F)F)cc3)C2C(=O)NC2CCCC2)CC1 (centres undefined)	·	·	16	·	·
COC1(OC)N=C(N)C2(C#N)C(c3ccccc3)NC(C)=CC12C#N (centres undefined)	5%	-2%	-2	-27%	?
O=S(=O)(Nc1ccccc1)C1CCCCC1	·	·	-25	·	·
Cc1ccccc1C(=O)NC(=S)Nc1ccccc1N1CCCC1	?	·	-16	-10%	11%
Cc1cccc(C(=O)NCC(=O)Nc2ccncc2)c1	1%	-1%	-31	·	13%
CC(OC(=O)/C=C/c1cccs1)C(=O)Nc1ccc(C(N)=O)cc1 (centres undefined)	-8%	-21%	7	·	-2%
O=C(NCC1COc2ccccc2O1)c1ccc(Cl)c(S(=O)(=O)N2CCOCC2)c1 (centres undefined)	?	0%	?	·	13µM*
Cc1cccc(-c2cc3nc(C)cc(=O)n3[nH]2)c1	·	·	62	·	·
CC(=O)c1ccc(N2CCN(C(=O)CCCCn3c(=O)[nH]c4ccsc4c3=O)CC2)cc1	·	-4%	-4	·	·
O=C(NNC(=O)c1ccc(Cl)c(Cl)c1)c1cccnc1	38%	0%	6	·	36%
CC(=O)c1cnc(-c2ccccn2)s1	10µM*	2%	81	-16%	?
C/C(=C\c1ccc(N(C)C)cc1)[N+](=O)[O-]	?	0%	-102*	-3%	?
CC(=O)CC1OC(=O)C(Br)=C1NCc1ccccc1 (centres undefined)	-2%	3.5µM*	?	-4%	7.4µM*
Cc1ncc(CN2CCCC(C(=O)Nc3ccc(-c4cccc(F)c4)cc3)C2)n1C (centres undefined)	15µM*	0%	-29	·	3%
CC(=O)Nc1ccc(NC(=O)C(C)OC(=O)c2ccccc2NS(=O)(=O)c2cccs2)cc1 (centres undefined)	-5%	15%	-1	?	?
C=C1C(=O)[C@]23[C@H](O)[C@H]1CC[C@H]2[C@@]12COC3(O)[C@H](O)[C@@H]1C(C)(C)CC[C@@H]2O	·	·	·	11%	·
O=C(Nc1cccc(S(=O)(=O)N2CCCCC2)c1)C1CC(=O)N(Cc2ccccc2)C1 (centres undefined)	13µM*	-4%	-24	·	?
OC(c1ccccc1)(c1nc(-c2ccc3ccccc3c2)cs1)C(F)(F)F (centres undefined)	·	·	-83*	·	·
CN(C)N1C(N)=C(C#N)C(c2ccsc2)C2=C1CC(C)(C)CC2=O (centres undefined)	-20%	-16%	-29	-5%	14%
CCOC(=O)NC(O)C(=O)c1cccs1 (centres undefined)	8%	0%	17	12%	5.2µM*
CC(CCCC(C)(C)O)CC1C2=C(CCCC2=O)OC2=C1C(=O)CCC2 (centres undefined)	15%	-8%	-28	7%	-21%
SMILES	Pf growth 48h	Sm TGR inh	HCMV inh	FBPA Giardia inh	Pf growth 96h
COCCNC(=O)C1(C)CCN(C(=O)C2(c3ccc(Cl)cc3)CCCC2)C1 (centres undefined)	·	·	-37	·	·
CCCCNC(=O)CCC(=O)Nc1ncc(-c2ccc(C)cc2)n1C	34%	1%	3	25%	·
N#Cc1ccccc1Cn1cc(/C=N/Nc2ccc([N+](=O)[O-])cn2)c2ccccc21	?	0%	-29	12%	5.2µM*
COc1cccc(CNC(=O)c2cc3c(cc2Cl)N2CCCCCC2=NS3(=O)=O)c1	?	-7%	-18	·	5%
Cc1ccc(S(=O)(=O)NCc2cccnc2)cc1C	4%	-8%	-86*	4%	20%
CCOC(=O)C1=C(CC)Nc2ccccc2N=C1NC(=O)c1ccc(OC)c(S(=O)(=O)N2CCOCC2)c1	·	·	39	·	·
C[C@H]1CN[C@H](CCO)/C1=C\c1ccccc1	·	·	2	·	·
CCCCN=C1NN=C(c2ccc3c(c2)OCCO3)CS1	35%	14%	-4	-11%	-53%
COc1cc(CCCN2CCNC[C@H]2Cc2ccc(O)cc2)cc(OC)c1OC	?	3%	1	·	95%
CC1(C)O[C@@H]2[C@H](O1)[C@@H](CO)O[C@H]2n1ccc(=O)[nH]c1=O	4%	1%	-25	·	36%
Cc1nc2c(=O)n(C)c(=O)n(C)c2nc1Cl	10%	6.3µM*	-103*	14%	4%
COc1ccccc1CNC(=O)COC(=O)c1ccccc1SCC(=O)N1CCCC1	?	4%	-18	·	?
Cc1ccc(C(=O)O)cc1N1C(=O)c2cccc3c([N+](=O)[O-])ccc(c23)C1=O	0%	14µM*	-100*	-13%	225%
CC1=CC(C)C(/C=N/N=C(N)N)C(C)C1 (centres undefined)	12µM*	-6%	-8	2%	2.9µM*
Cc1ccn2c(c1)nc(=S)n2C(=O)c1ccccc1	i	0%	?	-3%	433%
CCN(Cc1ccccc1)C(=O)CN1C(=O)COc2ccc(S(=O)(=O)N3CCCCCC3)cc21	10µM*	-9%	-77*	0%	?
